The values that follow come from PubChem BioAssay (EPA / NIEHS).

The source holds several records for some structures; these can differ, active in one and inactive in another. Activity calls are given as the source filed them. Rule for the calls: active = hit-call score of the fitted dose curve at least 0.9, where 1 is the maximum; inactive = score below 0.9.

Read-out in assay [1]: Transforming growth factor beta 1 (TGFb1), TGFB1 (gene 7040)
In words: BSK_KF3CT_TGFb1: BioMAP Diversity Plus: KF3CT Assay for Transforming growth factor beta 1 (TGFb1) Biomarker Activity (AID 2283072). To be noted: primary human keratinocytes with fibroblasts; actives raise or lower the signal. In outline:
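Primary human skin cells (keratinocytes, foreskin fibroblasts) were co-cultured, exposed to test chemical and sampled at 24 h. TGF-b1 levels were measured by ELISA and fitted bidirectionally relative to DMSO.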

Read-out in assay [2]: C-C motif chemokine 2 (Homo sapiens) (UniProt P13500)
In words: BSK_KF3CT_MCP1: BioMAP Diversity Plus: KF3CT Assay for Monocyte Chemoattractant Protein 1 (MCP1/CCL2) Biomarker Activity (AID 2283073). To be noted: primary human keratinocytes with fibroblasts; actives raise or lower the signal. In outline: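 Biomarker MCP-1 is measured by ELISA in primary human keratinocytes co-cultured with foreskin fibroblasts, 24 h after chemical treatment; DMSO serves as the negative control and activity baseline.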

Read-out in assay [3]: Matrix Metallopeptidase 9 (MMP9), MMP9 (gene 4318)
In words: BSK_KF3CT_MMP9: BioMAP Diversity Plus: KF3CT Assay for Matrix Metallopeptidase 9 (MMP9) Biomarker Activity (AID 2283074).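 For AC50: MMP9 protein level quantified by ELISA in the co-culture.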 To be noted: primary human keratinocytes with fibroblasts; actives raise or lower the signal. The method, boiled down:
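Human keratinocyte/foreskin fibroblast co-culture; compound added; 24 h; MMP-9 by ELISA; bidirectional fit vs DMSO baseline.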

Read-out in assay [4]: urokinase plasminogen activator (uPA), PLAU (gene 5328)
In words: BSK_KF3CT_uPA: BioMAP Diversity Plus: KF3CT Assay for urokinase plasminogen activator (uPA) Biomarker Activity (AID 2283075). To be noted: primary human keratinocytes with fibroblasts; actives raise or lower the signal. In outline: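 ELISA readout of uPA, analyzed for signal gain or loss relative to DMSO, from a human primary keratinocyte–foreskin fibroblast co-culture measured 24 h after chemical treatment.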

Read-out in assay [5]: CD40, CD40 (gene 958)
In words: BSK_LPS_CD40: BioMAP Diversity Plus: LPS Assay for CD40 Biomarker Activity (AID 2283076). The note with it: primary human HUVEC with PBMC; actives raise or lower the signal. In outline: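 Using a multiplexed primary human co-culture (umbilical vein endothelium plus PBMC), CD40 was read by ELISA 24 h after dosing, with cytotoxicity tracked by sulforhodamine B staining of parallel cultures and activity fitted bidirectionally versus DMSO.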

Read-out in assay [6]: E-selectin (Homo sapiens) (UniProt P16581)
In words: BSK_LPS_Eselectin: BioMAP Diversity Plus: LPS Assay for Eselectin Biomarker Activity (AID 2283077). The note with it: primary human HUVEC with PBMC; actives raise or lower the signal. In outline: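 Dose chemical onto LPS-driven HUVEC/PBMC co-culture; after 24 h, run ELISA for E-selectin; fit up- and down-going responses relative to DMSO control.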

Read-out in assay [7]: Interleukin-8 (IL8), CXCL8 (gene 3576)
In words: BSK_LPS_IL8: BioMAP Diversity Plus: LPS Assay for Interleukin-8 (IL8) Biomarker Activity (AID 2283078). To be noted: primary human HUVEC with PBMC; actives raise or lower the signal. In outline: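 In this LPS system, chemical-treated human umbilical vein endothelium/PBMC co-cultures were harvested at 24 h for IL-8 ELISA.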

The nature of assay [8]: BSK_LPS_SRB: Viability Assessment in the BioMAP Diversity Plus: LPS Assay (AID 2283079).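 Note: total protein by sulforhodamine B absorbance as a cytotoxicity measure; measured one day after compound addition; fitted in both directions against DMSO so loss or gain of signal counts.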 To be noted: primary human HUVEC with PBMC. In outline: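 Cytotoxicity endpoint in human endothelial–PBMC co-culture: 24 h exposure, then SRB (0.1%) staining, 560 nm read.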
Read-out in assay [9]: Interleukin-1 alpha (IL1a), IL1A (gene 3552)
In words: BSK_LPS_IL1a: BioMAP Diversity Plus: LPS Assay for Interleukin-1 alpha (IL1a) Biomarker Activity (AID 2283080). To be noted: primary human HUVEC with PBMC; actives raise or lower the signal. In outline:
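Primary human HUVEC and PBMC co-culture stimulated with LPS is dosed and harvested at 24 h. Both increases and decreases in ELISA-measured IL-1a are scored relative to DMSO.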

Read-out in assay [10]: Monocyte Chemoattractant Protein-1 (MCP1), CCL2 (gene 6347)
In words: BSK_LPS_MCP1: BioMAP Diversity Plus: LPS Assay for Monocyte Chemoattractant Protein-1 (MCP1) Biomarker Activity (AID 2283081). To be noted: primary human HUVEC with PBMC; actives raise or lower the signal. The method, boiled down: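 Values derive from bidirectional fitting against DMSO of ELISA-measured MCP-1 in a human primary endothelial and mononuclear cell co-culture, 24 h after chemical addition under LPS activation.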

The nature of assay [11]: BSK_LPS_PGE2: BioMAP Diversity Plus: LPS Assay for Prostaglandin E2 (PGE2) Biomarker Activity (AID 2283082).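 For AC50: secreted prostaglandin E2 measured by ELISA in LPS-stimulated co-culture.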 The note with it: primary human HUVEC with PBMC; actives raise or lower the signal. The method, boiled down: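 LPS-activated HUVEC/PBMC co-culture; cmpd dosed, 24 h; PGE2 by ELISA; bidirectional fit vs DMSO; SRB (0.1%, TCA-fixed, 560 nm) in parallel plates for overt cytotox.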

Read-out in assay [12]: Macrophage colony-stimulating factor (MCSF), CSF1 (gene 1435)
In words: BSK_LPS_MCSF: BioMAP Diversity Plus: LPS Assay for Macrophage colony-stimulating factor (MCSF) Biomarker Activity (AID 2283083). To be noted: primary human HUVEC with PBMC; actives raise or lower the signal. The method, boiled down:
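Bidirectional fit versus DMSO of ELISA-measured M-CSF in co-cultured human umbilical vein endothelial cells and PBMC, sampled 24 h after dosing.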

Read-out in assay [13]: Tissue Factor, F3 (gene 2152)
In words: BSK_LPS_TissueFactor: BioMAP Diversity Plus: LPS Assay for Tissue Factor Biomarker Activity (AID 2283084). The note with it: primary human HUVEC with PBMC; actives raise or lower the signal. The method, boiled down: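 Read-out: CD142 ELISA, 24 h. System: LPS-driven human endothelial/PBMC co-culture. Analysis: up- or down-signal fitted against DMSO.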

Read-out in assay [14]: Tumor necrosis factor (Homo sapiens) (UniProt P01375)
In words: BSK_LPS_TNFa: BioMAP Diversity Plus: LPS Assay for Tumour Necrosis Factor alpha (TNFa) Biomarker Activity (AID 2283085). The note with it: primary human HUVEC with PBMC; actives raise or lower the signal. The method, boiled down:
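Read-out is ELISA of TNFa in primary human endothelial cell–PBMC co-cultures at 24 h after compound. Activity in either direction was fitted against DMSO.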

Read-out in assay [15]: Vascular cell adhesion molecule 1 (VCAM1), VCAM1 (gene 7412)
In words: BSK_LPS_VCAM1: BioMAP Diversity Plus: LPS Assay for Vascular cell adhesion molecule 1 (VCAM1) Biomarker Activity (AID 2283086). To be noted: primary human HUVEC with PBMC; actives raise or lower the signal. In outline: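 HUVEC + PBMC co-culture, LPS system; compound 24 h; VCAM-1 by ELISA; bidirectional fit vs DMSO control; parallel SRB (0.1%, TCA-fixed, 560 nm) for cytotoxicity.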

Read-out in a further assay: CD38, CD38 (gene 952)
In words: BSK_SAg_CD38: BioMAP Diversity Plus: SAg Assay for CD38 Biomarker Activity (AID 2283087). To be noted: primary human HUVEC with PBMC; actives raise or lower the signal. The method, boiled down: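 Human HUVEC plus PBMC co-culture stimulated with superantigen; CD38 measured by ELISA 24 h after chemical dosing. Fluorescence read-out, bidirectional fit against DMSO; cytotoxicity tracked in parallel by SRB and Alamar Blue.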

Read-out in assay [16]: CD40, CD40 (gene 958)
In words: BSK_SAg_CD40: BioMAP Diversity Plus: SAg Assay for CD40 Biomarker Activity (AID 2283088). The note with it: primary human HUVEC with PBMC; actives raise or lower the signal. In outline: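 Endpoint derived by fitting increases or decreases versus DMSO controls. CD40 is detected by fluorescence ELISA in a human vascular co-culture of endothelium and PBMC at 24 h.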

Read-out in the next assay: CD69, CD69 (gene 969)
In words: BSK_SAg_CD69: BioMAP Diversity Plus: SAg Assay for CD69 Biomarker Activity (AID 2283089).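 For AC50: cell surface CD69 protein quantified by ELISA with fluorescence detection.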 To be noted: primary human HUVEC with PBMC; actives raise or lower the signal. The method, boiled down:
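ELISA, fluorescence read-out: CD69 on human umbilical vein endothelial cell + PBMC co-culture, 24 h post-dosing. Gain or loss of signal fitted bidirectionally against DMSO baseline.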

Read-out in assay [17]: Monocyte Chemoattractant Protein-1 (MCP1), CCL2 (gene 6347)
In words: BSK_SAg_MCP1: BioMAP Diversity Plus: SAg Assay for Monocyte Chemoattractant Protein-1 (MCP1) Biomarker Activity (AID 2283090). To be noted: primary human HUVEC with PBMC; actives raise or lower the signal. In outline:
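MCP-1 levels in the endothelial–PBMC SAg co-culture were quantified by ELISA at 24 h post-dosing; both increases and decreases versus DMSO scored. Cytotoxicity monitored by SRB total protein in parallel cultures.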

Read-out in assay [18]: E-selectin (Homo sapiens) (UniProt P16581)
In words: BSK_SAg_Eselectin: BioMAP Diversity Plus: SAg Assay for Eselectin Biomarker Activity (AID 2283091). To be noted: primary human HUVEC with PBMC; actives raise or lower the signal. The method, boiled down: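 Endpoint values derive from bidirectional fitting relative to DMSO, using ELISA-measured E-selectin in a human vascular co-culture (umbilical vein endothelium plus PBMC) sampled 24 h after dosing.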

Chain of Tumor necrosis factor (Homo sapiens) (P01375 whole entry, looked up): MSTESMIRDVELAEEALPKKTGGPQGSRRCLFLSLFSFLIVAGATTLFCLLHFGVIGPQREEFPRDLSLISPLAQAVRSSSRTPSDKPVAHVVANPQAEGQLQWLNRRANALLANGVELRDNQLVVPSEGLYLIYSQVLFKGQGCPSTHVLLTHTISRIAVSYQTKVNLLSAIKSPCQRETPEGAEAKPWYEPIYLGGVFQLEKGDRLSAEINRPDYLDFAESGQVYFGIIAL
Chain of E-selectin (Homo sapiens) (P16581 whole entry, looked up): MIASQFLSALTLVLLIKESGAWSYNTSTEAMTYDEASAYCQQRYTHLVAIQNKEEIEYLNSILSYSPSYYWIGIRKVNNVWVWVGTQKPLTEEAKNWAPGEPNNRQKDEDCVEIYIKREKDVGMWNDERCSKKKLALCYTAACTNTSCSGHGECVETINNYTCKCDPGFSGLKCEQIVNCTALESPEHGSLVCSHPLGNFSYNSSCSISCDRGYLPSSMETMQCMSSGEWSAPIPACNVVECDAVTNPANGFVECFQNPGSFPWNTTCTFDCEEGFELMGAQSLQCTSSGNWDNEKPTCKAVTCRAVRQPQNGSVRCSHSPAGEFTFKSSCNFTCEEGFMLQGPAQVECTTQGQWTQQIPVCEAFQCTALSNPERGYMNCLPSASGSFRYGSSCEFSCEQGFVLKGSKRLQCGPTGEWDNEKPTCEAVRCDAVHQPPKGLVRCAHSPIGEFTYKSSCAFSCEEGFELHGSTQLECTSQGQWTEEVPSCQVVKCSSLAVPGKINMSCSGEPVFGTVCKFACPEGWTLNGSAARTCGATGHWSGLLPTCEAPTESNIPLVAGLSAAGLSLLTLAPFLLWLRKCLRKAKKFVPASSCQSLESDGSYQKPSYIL

As to `Cc1cc(C)c(O)c(C)c1`, the outcome in assay [1] was “inactive”; in assay [2] it was “inactive”; in [3], “inactive”; in assay [4] it was “inactive”; with CD40, CD40 (gene 958) [5], “inactive”; in assay [6], “inactive”. The outcome in assay [7], in assay [8], in assay [9], in assay [10], in assay [12] and in [13] was inactive. The outcome is “inactive” in assay [15]; “inactive” with CD38, CD38 (gene 952); “inactive” in the assay with CD40, CD40 (gene 958) [16]; “inactive” with CD69, CD69 (gene 969); “inactive” in assay [17]. Also, the values for the AC50 in assay [11] and in assay [14] were 2.97 µM (active) and 0.352 µM (active), respectively.

With `OCCC(F)(F)C(F)(F)C(F)(F)C(F)(F)C(F)(F)C(F)(F)F`, the outcome in assay [1] is “inactive”; in assay [2], “inactive”; in [3], “inactive”; in assay [4], “inactive”; in the assay with CD40, CD40 (gene 958) [5] it was “inactive”; in [6], “inactive”. The result in assay [8], in [9], in assay [10], in [11], in assay [12] and in assay [13] was inactive. Moreover, the outcome is “inactive” in assay [14]; “inactive” in assay [15]; “inactive” with CD38, CD38 (gene 952); “inactive” in the assay with CD40, CD40 (gene 958) [16]; “inactive” with CD69, CD69 (gene 969); “inactive” in [17]. For the same compound, the half-maximal activity concentration (AC50) (in general, the concentration at which the activity in the assay is half-maximal) was 40.8 µM (active) with CD40, CD40 (gene 958) [5]; 45.8 µM (active) in [8]; 46.8 µM (active) in assay [12]; 48.9 µM (active) in assay [15]; 50.4 µM (active) in the assay with CD38, CD38 (gene 952); 56.3 µM (active) in the assay with CD40, CD40 (gene 958) [16]. For the same compound, the AC50 with CD69, CD69 (gene 969) was 51.3 µM (active).

Turning to `CCCCCCCCOC(=O)CCCCCCCCC(=O)OCCCCCCCC`, the outcome in assay [1] is “inactive”; in assay [2], “inactive”; in assay [3] it was “inactive”; in assay [4], “inactive”; with CD40, CD40 (gene 958) [5] it was “inactive”; in assay [6] it was “inactive”. For the same compound, the outcome in [7], in assay [8], in assay [9], in [10], in assay [11] and in assay [12] was inactive. The outcome was “inactive” in [13]; “inactive” in assay [14]; “inactive” in assay [15]; “inactive” with CD38, CD38 (gene 952); “inactive” with CD40, CD40 (gene 958) [16]; “inactive” in the assay with CD69, CD69 (gene 969). For the same compound, the result in assay [17] and in [18] was inactive.

With `CCOC(=O)CC(O)(CC(=O)OCC)C(=O)OCC`, the outcome is “inactive” in assay [1]; “inactive” in assay [2]; “inactive” in assay [3]; “inactive” in assay [4]; “inactive” in the assay with CD40, CD40 (gene 958) [5]; “inactive” in assay [6]. Also, the result in assay [7], in assay [8], in [9], in assay [10], in [11] and in assay [12] was inactive. Moreover, the outcome is “inactive” in assay [13]; “inactive” in assay [14]; “inactive” in assay [15]; “inactive” with CD38, CD38 (gene 952); “inactive” in the assay with CD40, CD40 (gene 958) [16]; “inactive” with CD69, CD69 (gene 969). In assay [17], the result was inactive.

Turning to `CC(C)(C)CC(C)(C)c1ccc(O)c(-n2nc3ccccc3n2)c1`, the outcome was “inactive” in [1]; “inactive” in assay [2]; “inactive” in assay [4]; “inactive” in the assay with CD40, CD40 (gene 958) [5]; “inactive” in assay [6]; “inactive” in [7]. Moreover, the outcome in assay [8], in assay [9], in assay [10], in assay [11], in assay [12] and in assay [13] was inactive. Further, the outcome in assay [14] was “inactive”; in assay [15], “inactive”; in the assay with CD38, CD38 (gene 952) it was “inactive”; with CD40, CD40 (gene 958) [16] it was “inactive”; with CD69, CD69 (gene 969), “inactive”; in assay [17], “inactive”. In assay [3], the AC50 was 16.6 µM (active).
